Test results taken from the supplement of paper PMC9262897, “Low-cost anti-mycobacterial drug discovery using engineered E. coli” (Nature Communications, 2022).
Counter-ions that a name gives are not always drawn. ± gives the standard deviation of the averaged measurements.

tested on: E. coli TESEC Mtb Alr; assay: growth (OD600 after 10 h); higher = more growth (less inhibition); conditions: arabinose 1000 nM; compound 0.1 mM; raw OD600 reference: median of DMSO wells 0.294, cell-free background 0.041
Procedure: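 TESEC Mtb Alr E. coli, or the Alr+ wild-type control, in 384-well plates with Prestwick library compounds at 0.1 mM and 1% DMSO, across arabinose induction levels of 1E3 to 1E7 nM. Growth is read as OD600 after 10 h at 37 °C in triplicate biological replicates.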

First: COc1ncnc(NS(=O)(=O)c2ccc(N)cc2)c1OC [Sulfadoxine]
Second: C#Cc1cccc(Nc2ncnc3cc(OCCOC)c(OCCOC)cc23)c1 [Erlotinib]
The growth of the first is higher: 0.28 ± 0.0075 for the first, 0.256 ± 0.01 for the second.

`c1ccc(C2CN3CCSC3=N2)cc1` (stereo not given) [Tetramisole hydrochloride] and `c1ccc([C@H]2CN3CCSC3=N2)cc1` [Levamisole hydrochloride] are within error of each other in growth: 0.303 ± 0.011 for the first, 0.286 ± 0.0062 for the second.

Compared with `CCCC1O[C@@H]2C[C@H]3[C@@H]4CCC5=CC(=O)C=C[C@]5(C)[C@H]4[C@@H](O)C[C@]3(C)[C@]2(C(=O)CO)O1` (stereo not given in full) [Budesonide], `C[C@H]1C[C@@H]2[C@H]([C@@H](O)C[C@@]3(C)[C@H]2CC[C@]3(O)C(=O)CO)[C@@]2(C)C=CC(=O)C=C12` [Methylprednisolone, 6-alpha] is higher in growth: 0.187 ± 0.0064 for the first, 0.254 ± 0.013 for the second.

First: COc1cc2ncnc(Nc3ccc(F)c(Cl)c3)c2cc1OCCCN1CCOCC1 [Gefitinib]
Second: COc1cc2nc(N3CCN(C(=O)C4COc5ccccc5O4)CC3)nc(N)c2cc1OC (stereo not given) [Doxazosin mesylate]
The growth of the first is higher: 0.294 ± 0.019 for the first, 0.047 ± 0.002 for the second.

Going from `C[C@@H](O)[C@H]1C(=O)N2C(C(=O)O)=C(SCCNC=N)C[C@H]12` [Imipenem] to `CC1(C)S[C@@H]2[C@H](NC(=O)[C@H](NC(=O)N3CCNC3=O)c3ccccc3)C(=O)N2[C@H]1C(=O)O` [Azlocillin sodium salt], the growth rises from 0.282 ± 0.0094 to 0.312 ± 0.008.

Going from `CC(=O)Oc1ccccc1C(=O)Nc1ncc([N+](=O)[O-])s1` [Nitazoxanide] to `CC(=O)Oc1ccccc1C(=O)O` [Acetylsalicylic acid], the growth rises from 0.0462 ± 0.0042 to 0.2936 ± 0.0015.

Compared with `CC[C@H](C)[C@H](N)C1=N[C@H](C(=O)N[C@@H](CC(C)C)C(=O)N[C@H](CCC(=O)O)C(=O)N[C@H](C(=O)N[C@H]2CCCCNC(=O)[C@H](CC(N)=O)NC(=O)[C@@H](CC(=O)O)NC(=O)[C@H](Cc3cnc[nH]3)NC(=O)[C@@H](Cc3ccccc3)NC(=O)[C@H]([C@@H](C)CC)NC(=O)[C@@H](CCCN)NC2=O)[C@@H](C)CC)CS1` [Bacitracin], `Nc1nc(=O)c2nc(CNc3ccc(C(=O)N[C@@H](CCC(=O)O)C(=O)O)cc3)cnc2[nH]1` [Folic acid] is lower in growth: 0.324 ± 0.0095 for the first, 0.306 ± 0.0062 for the second.

Going from `CN(Cc1cnc2nc(N)nc(N)c2n1)c1ccc(C(=O)N[C@@H](CCC(=O)O)C(=O)O)cc1` (racemic) [Amethopterin (R,S)] to `O=C(O)CNC(=O)C(CS)Cc1ccccc1` (stereo not given) [Thiorphan], the growth rises from 0.273 ± 0.0079 to 0.305 ± 0.013.

`CCOC(=O)C1=C[C@]2(CC)CCCN3CCc4c(n1c1ccccc41)[C@@H]32` [Vinpocetine] and `CCCCOc1ccc(C(=O)CCN2CCCCC2)cc1` [Dyclonine hydrochloride] are within error of each other in growth: 0.271 ± 0.015 for the first, 0.278 ± 0.0053 for the second.

Compared with `COc1ccccc1O` [Guaiacol], `COc1ccc2cc(CCC(C)=O)ccc2c1` [Nabumetone] is lower in growth: 0.314 ± 0.0073 for the first, 0.208 ± 0.028 for the second.

Compared with `C[C@]12CC[C@@H]3c4ccc(O)cc4C[C@@H](CCCCCCCCC[S+]([O-])CCCC(F)(F)C(F)(F)F)[C@H]3[C@@H]1CC[C@@H]2O` (stereo not given in full) [Fulvestrant], `OC(c1cc(C(F)(F)F)nc2c(C(F)(F)F)cccc12)C1CCCCN1` (stereo not given) [Mefloquine hydrochloride] is lower in growth: 0.296 ± 0.016 for the first, 0.0401 ± 0.0013 for the second.

First: CC(=O)O[C@H]1C[C@@H]2CC[C@@H]3[C@H](CC[C@@]4(C)[C@H]3C[C@H]([N+]3(C)CCCCC3)[C@@H]4OC(C)=O)[C@@]2(C)C[C@@H]1N1CCCCC1 [Vecuronium bromide]
Second: CC(=O)[C@H]1CC[C@H]2[C@@H]3CCC4=CC(=O)CC[C@]4(C)[C@H]3CC[C@]12C [Progesterone]
The growth of the first is lower: 0.0791 ± 0.0015 for the first, 0.175 ± 0.01 for the second.

Going from `NS(=O)(=O)c1cc(C2(O)NC(=O)c3ccccc32)ccc1Cl` (stereo not given) [Chlorthalidone] to `CN1CCN(CCCN2c3ccccc3Sc3ccc(S(=O)(=O)N(C)C)cc32)CC1` [Thioproperazine dimesylate], the growth falls from 0.285 ± 0.012 to 0.165 ± 0.0059.

Going from `CC[C@H]1OC(=O)[C@H](C)[C@@H](O[C@H]2C[C@@](C)(OC)[C@@H](O)[C@H](C)O2)[C@H](C)[C@@H](O[C@@H]2O[C@H](C)C[C@H](N(C)C)[C@H]2O)[C@](C)(O)C[C@@H](C)CN(C)[C@H](C)[C@@H](O)[C@]1(C)O` [Azithromycin] to `C#C[C@]1(O)CC[C@H]2[C@@H]3CCC4=CC(=O)CC[C@@H]4[C@H]3CC[C@@]21CC` [Norgestrel-(-)-D], the growth rises from 0.0419 ± 0.0015 to 0.271 ± 0.0042.

Going from `CC(=O)N(CC(O)CN(C(C)=O)c1c(I)c(C(=O)NCC(O)CO)c(I)c(C(=O)NCC(O)CO)c1I)c1c(I)c(C(=O)NCC(O)CO)c(I)c(C(=O)NCC(O)CO)c1I` (stereo not given) [Iodixanol] to `CC(=O)N(O)CCCCCNC(=O)CCC(=O)N(O)CCCCCNC(=O)CCC(=O)N(O)CCCCCN` [Deferoxamine mesylate], the growth falls from 0.303 ± 0.015 to 0.054 ± 0.0048.

First: CN1CCN2c3ccccc3Cc3ccccc3C2C1 (stereo not given) [Mianserine hydrochloride]
Second: O=C(C1CCCCC1)N1CC(=O)N2CCc3ccccc3C2C1 (stereo not given) [Praziquantel]
The growth of the first is lower: 0.198 ± 0.013 for the first, 0.251 ± 0.0052 for the second.

`Clc1ccc2nsnc2c1NC1=NCCN1` [Tizanidine HCl] and `Nc1cc(-c2ccncc2)c[nH]c1=O` [Amrinone] are within error of each other in growth: 0.287 ± 0.017 for the first, 0.308 ± 0.015 for the second.

Going from `O=c1[nH]c(=O)n([C@H]2C[C@H](O)[C@@H](CO)O2)cc1C(F)(F)F` [Trifluridine] to `CC1CCc2c(N3CCC(O)CC3)c(F)cc3c(=O)c(C(=O)O)cn1c23` (stereo not given) [Nadifloxacin], the growth falls from 0.213 ± 0.049 to 0.04043 ± 0.00023.

Going from `CCN(CC)CCNC(=O)c1cc(Br)c(N)cc1OC` [Bromopride] to `O=c1cc(-c2ccc(O)c(O)c2)oc2cc(O)cc(O)c12` [Luteolin], the growth falls from 0.312 ± 0.011 to 0.0562 ± 0.0013.

Going from `O=C1C(O)=C(O)C(=O)C(O)=C1O` [Tetrahydroxy-1,4-quinone hydrate] to `Clc1cnccn1` [2-Chloropyrazine], the growth falls from 0.29 ± 0.02 to 0.03733 ± 0.00025.
